Experimental findings from PubChem BioAssay (NCI) are described below.

Among the test systems are NCI-H23 lung; NCI-H226 lung; NCI-H322M lung; HOP-62 NSCLC; NCI-H460 lung; HOP-92 NSCLC; NCI-H522 lung; A549/ATCC NSCLC; COLO 205 colon; DU-145 prostate; K-562 leukemia; MALME-3M melanoma; MDA-MB-231 breast; RXF 393 renal; SF-268 CNS; SF-295 CNS; SF-539 CNS; UACC-257 melanoma; M14 melanoma; 786-0 renal.
Test in all cases: NCI-60 one-dose screen, 48 h (100 = growth as untreated, 0 = no growth, -100 = all killed)
Settings in all cases: 10 µM unless noted

Molecules are shown by their SMILES. The panel holds about 83,000 compounds, 20% with a hit somewhere; the sample as a whole holds those more often.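 How to read the values: 0–100, growth inhibition (40 = 60% inhibited); 0, no net growth; -100 to 0, cell death (-40 = 40% of starting cells died; -100 = all dead).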 Values without a mark were called inactive. Activity calls are given as the source filed them. The calls were made as follows: active = growth percent below 10; inactive = the rest.

Consider `Cc1ccc2[nH]c(=O)c3c(c2c1)Oc1ncn2nc(-c4ccco4)nc2c1C3c1ccc(Cl)cc1` (configuration not stated), for which the growth is 93.3% with NCI-H23 lung; 92.4% in the experiment with NCI-H226 lung; 96.1% in the experiment on NCI-H322M lung; 92.1% in the experiment with HOP-62 NSCLC; 99.9% in the experiment on NCI-H460 lung; 78.5% with HOP-92 NSCLC. For the same compound, the growth in the experiment on NCI-H522 lung was 89.5%; with A549/ATCC NSCLC it was 96.7%; in the experiment with COLO 205 colon it was 109%; in the experiment with DU-145 prostate, 98.5%; in the experiment with K-562 leukemia it was 93.2%; with MALME-3M melanoma, 96.3%. For the same compound, the growth with MDA-MB-231 breast was 89.4%; with RXF 393 renal it was 93.2%; with SF-268 CNS it was 91.8%; in the experiment on SF-295 CNS, 95.9%; in the experiment with SF-539 CNS, 89.8%; in the experiment on UACC-257 melanoma, 95.5%. Further, the growth with M14 melanoma was 100%.
For `C=C(C)[C@@H]1C[C@@H]2Cc3cc(Cl)ccc3N1O2`, the growth in the experiment with NCI-H23 lung was 99.8%; in the experiment with NCI-H226 lung, 101%; with NCI-H322M lung, 111%; in the experiment with HOP-62 NSCLC, 93.4%; with NCI-H460 lung, 102%; in the experiment with HOP-92 NSCLC, 25.2%. For the same compound, the growth in the experiment with NCI-H522 lung is 116%; in the experiment with 786-0 renal it was 102%; in the experiment on COLO 205 colon it was 105%; in the experiment on DU-145 prostate, 123%; in the experiment on K-562 leukemia it was 97.7%; with MALME-3M melanoma, 91.4%. The growth was 99.2% with MDA-MB-231 breast; 104% in the experiment with RXF 393 renal; 106% in the experiment with SF-268 CNS; 108% in the experiment with SF-295 CNS; 99.6% in the experiment on SF-539 CNS; 102% in the experiment on UACC-257 melanoma. The growth in the experiment on M14 melanoma is 95.3%.
On to `O=C1/C(=C/c2ccccc2)Oc2ccc(O)c(I)c21`, for which the growth was 96.5% in the experiment with NCI-H23 lung; 74.9% in the experiment on NCI-H226 lung; 94.5% in the experiment on NCI-H322M lung; 100% in the experiment with HOP-62 NSCLC; 103% in the experiment on NCI-H460 lung; 86% in the experiment on HOP-92 NSCLC. Besides, the growth is 84% with NCI-H522 lung; 98.9% with 786-0 renal; 120% in the experiment on COLO 205 colon; 111% with DU-145 prostate; 99.5% with K-562 leukemia; 101% in the experiment on MALME-3M melanoma. For the same compound, the growth in the experiment with MDA-MB-231 breast was 81%; with RXF 393 renal, 108%; in the experiment with SF-268 CNS, 82.6%; in the experiment on SF-295 CNS, 104%; in the experiment on SF-539 CNS, 87.7%; in the experiment on UACC-257 melanoma it was 96.6%. Also, the growth in the experiment on M14 melanoma was 98.5%.
In the case of `COc1ccc(S(=O)(=O)NCCCNc2nccc(-n3ccc4cccnc43)n2)cc1`, the growth in the experiment on NCI-H23 lung was 102%; in the experiment on NCI-H226 lung, 89.9%; in the experiment on NCI-H322M lung, 87.7%; with HOP-62 NSCLC it was 109%; with NCI-H460 lung, 98.7%; with HOP-92 NSCLC, 81.4%. Further, the growth in the experiment with NCI-H522 lung was 84.3%; with 786-0 renal, 97.6%; in the experiment on COLO 205 colon, 113%; in the experiment with DU-145 prostate, 91.7%; with K-562 leukemia it was 77.7%; with MALME-3M melanoma it was 121%. Besides, the growth in the experiment with MDA-MB-231 breast was 91.1%; with RXF 393 renal, 95.5%; in the experiment on SF-268 CNS, 89.6%; in the experiment with SF-295 CNS it was 94.7%; in the experiment on SF-539 CNS, 100%; with UACC-257 melanoma it was 111%. Moreover, the growth with M14 melanoma is -14.4% (active).
`Nc1nc(Nc2cc(Cl)cc(Cl)c2)nn1S(=O)(=O)c1ccc2ccccc2c1`: the growth in the experiment on NCI-H23 lung was 66.5%; with NCI-H226 lung it was 66.7%; in the experiment with NCI-H322M lung it was 76.4%; in the experiment with HOP-62 NSCLC, 66%; with NCI-H460 lung it was 27.8%; in the experiment with HOP-92 NSCLC it was -10.4% (active). The growth is 69% in the experiment on NCI-H522 lung; 25.5% in the experiment with 786-0 renal; 66.5% in the experiment on COLO 205 colon; 47.7% in the experiment on DU-145 prostate; 41.5% in the experiment on K-562 leukemia; 63% with MALME-3M melanoma. The growth with MDA-MB-231 breast is 35.3%; with RXF 393 renal, 30.6%; in the experiment with SF-268 CNS it was 52.4%; with SF-295 CNS, 93.6%; in the experiment with SF-539 CNS, 83.5%; in the experiment with UACC-257 melanoma, 83.3%. Further, the growth in the experiment on M14 melanoma was 78.4%.
On to `CCCCOc1ccc(/C=C2/SC(N3CCOCC3)=NC2=O)cc1OCC`, for which the growth in the experiment with NCI-H23 lung is 98.6%; in the experiment with NCI-H226 lung it was 92%; with NCI-H322M lung, 94.3%; with HOP-62 NSCLC it was 104%; in the experiment with NCI-H460 lung, 99.5%; with HOP-92 NSCLC, 70.7%. Besides, the growth is 75% with NCI-H522 lung; 96% in the experiment with A549/ATCC NSCLC; 113% in the experiment on COLO 205 colon; 99.4% with DU-145 prostate; 86.4% in the experiment with K-562 leukemia; 93.1% in the experiment on MALME-3M melanoma. The growth is 83.8% in the experiment on MDA-MB-231 breast; 94.6% in the experiment with RXF 393 renal; 99.2% in the experiment with SF-268 CNS; 100% with SF-295 CNS; 86.4% with SF-539 CNS; 108% in the experiment on UACC-257 melanoma. Further, the growth in the experiment with M14 melanoma is 91.8%.
`CC1CN(c2oc(-c3ccccc3)nc2C#N)CC(C)O1` (configuration not stated): the growth was 112% with NCI-H23 lung; 92% with NCI-H226 lung; 99.1% with NCI-H322M lung; 103% in the experiment on HOP-62 NSCLC; 99.7% in the experiment with NCI-H460 lung; 123% in the experiment with HOP-92 NSCLC. Also, the growth in the experiment with NCI-H522 lung was 99.4%; in the experiment on 786-0 renal, 99.6%; in the experiment with COLO 205 colon, 116%; in the experiment on DU-145 prostate, 99.7%; in the experiment with K-562 leukemia, 97.6%; with MALME-3M melanoma, 102%. For the same compound, the growth with MDA-MB-231 breast was 101%; in the experiment on RXF 393 renal, 104%; in the experiment on SF-268 CNS, 98.2%; with SF-295 CNS, 99.1%; in the experiment on SF-539 CNS it was 98.6%; with UACC-257 melanoma, 103%. For the same compound, the growth in the experiment with M14 melanoma is 99.3%.
For the compound `COc1ccc2[nH]c(=O)c(/C=N/Nc3nc(-c4ccccc4)cs3)c(O)c2c1`, the growth in the experiment with NCI-H23 lung is 89.7%; in the experiment on NCI-H226 lung, 66.6%; with NCI-H322M lung, 18.2%; in the experiment with HOP-62 NSCLC, 43%; in the experiment with NCI-H460 lung, 46.6%; with HOP-92 NSCLC it was 94.7%. The growth in the experiment on NCI-H522 lung was 80.1%; with A549/ATCC NSCLC, 57.3%; in the experiment with COLO 205 colon, 106%; in the experiment on DU-145 prostate, 63.7%; with K-562 leukemia it was 71.3%; with MALME-3M melanoma, 84.5%. Also, the growth was 57.5% in the experiment with MDA-MB-231 breast; 97.1% in the experiment with RXF 393 renal; 56.4% in the experiment on SF-268 CNS; 69.3% in the experiment with SF-295 CNS; 84.1% with SF-539 CNS; 98.8% with UACC-257 melanoma. Besides, the growth in the experiment with M14 melanoma was 75.2%.
